This is one part of a sample in which hits are shown more often than they occur.
Pf Dd2 inh: Plasmodium falciparum Dd2 growth inhibition. P. falciparum Dd2 growth, SYBR Green, 72 h. Potency, µM (series often up to 28.9 µM), inactives show at the highest dose activity, negative = inhibition, most hits filed as inhibitors. 4.3% of 120,000 active. AID 1347417; active = well fitted inhibition curve with a large enough effect;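 note: plate controls were DMSO vehicle for no effect and reference drug for full effect; nearly all actives have a fitted effect of over 65% in size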
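Infected erythrocytes (Dd2, 0.3% parasitemia, 2.5% hematocrit final) are added to compound in RPMI-1640/Albumax II medium, grown 72 h at 37C in low oxygen, then lysed with saponin/Triton-X containing SYBR Green and read by fluorescence.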
* marks the source's active call; other numbers are inactive results; i = inactive; [ ] = dose if it differs, or a comment. Potency is the fitted concentration of half-maximal effect.

SMILES	Pf Dd2 inh
Cc1nnc(N2CCC(C(=O)NC3CCC(C)CC3)CC2)c2nn(-c3ccc(Cl)cc3)c(C)c12 (configuration not stated)	3%
CC(=O)c1ccc(NC(=O)c2cc(C)nn2-c2ccccc2)cc1	i
COc1ccc2nc(N(Cc3cccnc3)C(C)=O)sc2c1	i
COc1cc2c(C(=O)N3CCN(c4ccc(F)cc4)CC3)cn(CC(C)C)c(=O)c2cc1OC	10µM*
O=C(CCC1CCN(S(=O)(=O)c2ccccc2)CC1)NC1CCCCCC1	-11%
Cc1ccccc1-c1nc2cnccn2c1NCCC(=O)N1CCCCC1	i
CCOCCn1c(=O)[nH]c2cc(C(=O)N(C)CCc3noc(C)n3)ccc21	-8%
COc1ccc(-c2cn3cc(C(=O)N4CCCC4)nc3c(=O)n2CC2CC2)c(F)c1	8.9µM*
Cc1ccc(-c2ccc3nnc(CNC(=O)c4ccn[nH]4)n3n2)cc1	-11%
CC1CCN(c2ccc(CNC(=O)CC3=C4CCCCC4N(C)C3=O)cc2)CC1 (configuration not stated)	10µM*
O=C([C@H]1C[C@H](Oc2cccnc2)CN1C(=O)CCc1c[nH]c2ccccc12)N1CCOCC1	i
COc1cc(OC)cc(C(=O)N2[C@@H]3CC[C@H]2CC(NC(=O)c2ccncc2)C3)c1 (some centres not stated)	-5%
O=C(CC1CNCCO1)NCc1nc(-c2cccc(F)c2)c(-c2ccccn2)[nH]1 (configuration not stated)	-14%
CCc1ccc(CNC(=O)CN2C(=O)NC3(CCCCC3)C2=O)cc1	-17%
COc1ccc(C(CC(=O)N2CCC(C(N)=O)CC2)c2ccccc2)cc1 (configuration not stated)	-7%
CCc1ocnc1C(=O)N1CCC2(CC1)CC(c1ccccc1)CN(C)C2 (configuration not stated)	-20%
O=C(C1CCC1)N1CC[C@H]2COC(=O)N2c2cc(F)ccc2C1	-2%[44.1 µM]
COCCCNC(=O)c1cccc2c1CCN2C(=O)Nc1cccc(C)c1	i
O=C(Nc1ccc(F)c(Cl)c1)C1CCN(C(=O)c2ccc(F)cc2)CC1	9%
COC(=O)[C@H](Cc1ccc(OC)cc1)NC(=O)[C@@H]1CN(C(=O)NC(C)C)CCN1C(=O)c1cccs1	-21%
O=C(NCc1ccc(F)cc1)c1nc(-c2cc(Cl)cc(Cl)c2)c2ccccn12	10µM*
CCOc1cc(=O)n2c(c1C(=O)Nc1cc(OC)ccc1OC)CCCC2	12%
O=C(NC1CCCC1)NC1CCN(c2nc3ncccc3o2)CC1	1%[44.1 µM]
Cc1cc(F)ccc1NC(=O)c1sc2nc(-c3cccs3)ccc2c1N	-6%
COc1ccccc1NC(=O)c1c(NC(=O)COc2ccccc2)sc2c1CCCCC2	-3%
SMILES	Pf Dd2 inh
CCCC(=O)N1Cc2ccccc2CC2(CCCN(CCC)C2)C1 (configuration not stated)	8.9µM*
O=C1NCN(Cc2ccc(Cl)cc2)C12CCN(Cc1cccc(C(F)(F)F)c1)CC2	-6%
CC(=O)Nc1ccc(CN2CCOC[C@H]2c2ncc(-c3cccc(Cl)c3)[nH]2)cc1	-7%[44.1 µM]
CCN1C(=O)N(c2ccc(C(C)=O)cc2)S(=O)(=O)c2ccccc21	31%
CSc1ccc(CCNc2ncnc3onc(C)c23)cc1	8.9µM*
CCn1cc2c3c(cccc31)CN(C(=O)CC(C)(C)C)CC2	-5%
COc1ccc(NC(=O)c2cccn2-c2nnc(N3CCCCC3)s2)cc1Cl	6%
Cc1ccc(CCNC(=O)c2ccc(Nc3nc4ccccc4n4nnnc34)cc2)cc1	-1%
CN(Cc1nc2ccc(F)cc2[nH]1)C(=O)CCc1cc2n(n1)CCCNC2	-11%
COc1ccc(C2C=C(c3ccccc3)Nc3nc(NC(=O)c4ccc(C)cc4)nn32)cc1 (configuration not stated)	13µM*
COc1cc(C)c(-c2nc(Cn3cncn3)c(C)o2)cc1C	4%
CCn1cc(C(=O)NCCCN2CCCC(C)C2)c(=O)c2cc(S(=O)(=O)N(C)C3CCCCC3)ccc21 (configuration not stated)	1µM*
C[C@@H](NC(=O)c1ccccn1)c1onc(-c2ccc(Cl)cc2)c1C(=O)O	23%[44.1 µM]
COc1ccc(S(=O)(=O)N2CCC(n3cnnc3C3CC3)CC2)cc1Cl	i
Cc1cccc(CCNC(=O)CCc2nc(C3CCCN3S(C)(=O)=O)no2)c1 (configuration not stated)	41%
CNC(=O)Cn1nc(C2CCN(C(=O)c3cccc(F)c3)CC2)c2c1CCOC2	i[5.79 µM]
CCN1C(=O)c2ccccc2Sc2ccc(NC(=O)Nc3ccccc3OC)cc21	25%
O=C(Nc1ccc2c(c1)OCCO2)C1CCN(C(=O)N2CC3CC(C2)[C@H]2CCCC(=O)N2C3)CC1 (some centres not stated)	i
Cc1ccc(CN(C(=O)c2ccco2)c2ccc(CC(=O)N(C)Cc3ccccc3)cc2)cc1	-27%
COc1cccc(-c2cc(C3CCN(C(=O)c4cc(C)ccc4C)CC3)[nH]n2)c1	-8%
COCCN1CC(CO)C2(CCN(C(=O)COc3cccc(C)c3)CC2)C1 (configuration not stated)	i
O=C(CN1C(=O)CNC1=O)N1CCCN(C(=O)c2ccoc2)CC1	-1%
COCc1cn([C@H]2CO[C@H]3[C@@H]2OC[C@H]3OC(=O)Nc2cccc(C(F)(F)F)c2)nn1	-21%[44.1 µM]
COc1ccc(-c2cn3nc(N4CCCC(C(=O)Nc5cccc(Cl)c5C)C4)sc3n2)cc1 (configuration not stated)	-11%
Cc1noc(-c2ccc3c(c2)OCO3)c1C(=O)NCCSCc1ccccc1	-11%
SMILES	Pf Dd2 inh
COc1ccccc1-c1[nH]nc2ncc(-c3ccc(C)cc3)nc12	i
CCOCc1nc(C2CCCN(C(=O)NCCc3ccccc3)C2)no1 (configuration not stated)	21%
Cc1ccc(NC(=O)c2c(NC(=O)c3ccccc3)sc3c2CCC3)cc1	i
Cc1ccc(CSc2nc(-c3ccccc3C)nc3c2Cc2c(CO)cnc(C)c2O3)cc1	5µM*
COc1ccc2c(CNCc3cccs3)c(C(=O)O)n(Cc3ccc(F)cc3)c2c1	-3%
Cc1ccc(C(=O)N2CCN(c3nnc4ccccn34)CC2)cc1	-14%
COCC(=O)N1CCCC(C(=O)N2CCN(c3ccccc3OC)CC2)CCNC(=O)CC1 (configuration not stated)	7%
COc1ccc(C(=O)N[C@@H]2CCC[C@@H]2C(=O)N2CCN(c3cc(C)ccc3C)CC2)cn1	10µM*
O=C(C1CCOCC1)N1CCC(Oc2nccnc2N2CCOCC2)C1 (configuration not stated)	55%
O=C(Nc1ccccc1)Nc1ccc(-c2nnc3n2CCCC3)cc1	31%
O=C1Nc2ccccc2CNC12CCN(CC1CCCC1)CC2	-18%
Cc1ccc(-n2nc3c(N4CCC(C(=O)NC(C)c5ccccc5)CC4)nnc(C)c3c2C)cc1 (configuration not stated)	10µM*
COCCCNC(=O)N1CCCCCNC(=O)[C@@H]2CCCC[C@@H]21	-11%
O=C1NCc2ccccc2CC12CCCCN2Cc1cccc(O)c1 (configuration not stated)	-20%
Clc1ccc(-c2cc3c(cn2)CN(Cc2ccncc2)CCN3)cc1	i

Screening results from PubChem.
